Experimental data taken from the supplement of paper PMC12282887.
Structures can show the parent of a compound that is named as a salt. ± gives the standard deviation of the averaged measurements.

Key:
Experiment in all cases: promoter activity interaction Z-score (Lux/OD deviation from empty-vector control); higher = stronger promoter induction by the compound
[1] = system: E. coli BW25113 acrABp lux reporter
Summary of the method: (§1)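 E. coli BW25113, as wild type or one of three single-gene deletion strains, carried low-copy luxCDABE promoter reporters and grew in 40 µl LB Lennox in 384-well plates at 37°C, with OD600 and luminescence read every 30 min for 12 h. Each compound was run at four 1:2 dilutions in biological duplicates, integration spanned 0–8 h for wild type and 1–9 h for deletion strains, and wells under 10% of the median growth value were dropped. The score is the Z-transformed residual of growth-normalised luminescence fitted against a control.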

[2] = system: E. coli BW25113 micFp lux reporter
Summary of the method: as §1

[3] = system: E. coli BW25113 ompFp lux reporter
Summary of the method: as §1

[4] = system: E. coli BW25113 robp lux reporter
Summary of the method: as §1

[5] = system: E. coli BW25113 soxSp lux reporter
Summary of the method: as §1

[6] = system: E. coli BW25113 tolCp lux reporter
Summary of the method: as §1

[7] = 3.2 µg/ml, genetic background: wild type
[8] = 3.2 µg/ml, genetic background: ΔmarA
[9] = 3.2 µg/ml, genetic background: Δrob
[10] = 3.2 µg/ml, genetic background: ΔsoxS
[11] = 6.3 µg/ml, genetic background: wild type
[12] = 6.3 µg/ml, genetic background: ΔmarA
[13] = 6.3 µg/ml, genetic background: Δrob
[14] = 6.3 µg/ml, genetic background: ΔsoxS
[15] = 12.7 µg/ml, genetic background: wild type
[16] = 12.7 µg/ml, genetic background: ΔmarA
[17] = 12.7 µg/ml, genetic background: Δrob
[18] = 12.7 µg/ml, genetic background: ΔsoxS
[19] = 25.3 µg/ml, genetic background: wild type
[20] = 25.3 µg/ml, genetic background: ΔmarA
[21] = 25.3 µg/ml, genetic background: Δrob
[22] = 25.3 µg/ml, genetic background: ΔsoxS
[23] = 28.9 µg/ml, genetic background: wild type
[24] = 28.9 µg/ml, genetic background: ΔmarA
[25] = 28.9 µg/ml, genetic background: Δrob
[26] = 28.9 µg/ml, genetic background: ΔsoxS
[27] = 57.7 µg/ml, genetic background: wild type
[28] = 57.7 µg/ml, genetic background: ΔmarA
[29] = 57.7 µg/ml, genetic background: Δrob
[30] = 57.7 µg/ml, genetic background: ΔsoxS
[31] = 115.5 µg/ml, genetic background: wild type
[32] = 115.5 µg/ml, genetic background: ΔmarA
[33] = 115.5 µg/ml, genetic background: Δrob
[34] = 115.5 µg/ml, genetic background: ΔsoxS
[35] = 230.9 µg/ml, genetic background: wild type
[36] = 230.9 µg/ml, genetic background: ΔmarA

With `Cc1cc(NS(=O)(=O)c2ccc(N)cc2)no1` [Sulfamethoxazole] the “promoter activity interaction Z-score” value [1, 7] was -0.0765 ± 0.27, the “promoter activity interaction Z-score” value [1, 8] was 0.689 ± 0.77 and the “promoter activity interaction Z-score” value [1, 9] was -0.221 ± 0.15. For the same molecule, the “promoter activity interaction Z-score” value [1, 10] was -0.171 ± 0.12, the “promoter activity interaction Z-score” value [1, 11] was -0.0766 ± 0.0099 and the “promoter activity interaction Z-score” value [1, 12] was 0.146 ± 0.35. For the same molecule, the “promoter activity interaction Z-score” value [1, 13] was -0.0332 ± 0.079, the “promoter activity interaction Z-score” value [1, 14] was -0.186 ± 0.085 and the “promoter activity interaction Z-score” value [1, 15] was 0.0229 ± 0.067. For the same molecule, the “promoter activity interaction Z-score” value [1, 16] was 0.358 ± 0.25, the “promoter activity interaction Z-score” value [1, 17] was 0.21 ± 0.21 and the “promoter activity interaction Z-score” value [1, 18] was 0.0418 ± 0.11. The “promoter activity interaction Z-score” value [1, 19] was 0.696 ± 0.24, the “promoter activity interaction Z-score” value [1, 20] was 2.36 ± 1.9 and the “promoter activity interaction Z-score” value [1, 21] was 1.91 ± 0.82. For the same molecule, the “promoter activity interaction Z-score” value [1, 22] was 1.07 ± 0.6, the “promoter activity interaction Z-score” value [2, 7] was 0.243 ± 0.46 and the “promoter activity interaction Z-score” value [2, 8] was -0.0615 ± 0.078. For the same molecule, the “promoter activity interaction Z-score” value [2, 9] was 0.056 ± 0.14, the “promoter activity interaction Z-score” value [2, 10] was -0.0348 ± 0.3 and the “promoter activity interaction Z-score” value [2, 11] was 0.103 ± 0.45. For the same molecule, the “promoter activity interaction Z-score” value [2, 12] was -0.116 ± 0.015, the “promoter activity interaction Z-score” value [2, 13] was 0.146 ± 0.091 and the “promoter activity interaction Z-score” value [2, 14] was 0.0657 ± 0.36. For the same molecule, the “promoter activity interaction Z-score” value [2, 15] was 0.21 ± 0.55, the “promoter activity interaction Z-score” value [2, 16] was 0.0105 ± 0.057 and the “promoter activity interaction Z-score” value [2, 17] was 0.372 ± 0.13. The “promoter activity interaction Z-score” value [2, 18] was 0.279 ± 0.24, the “promoter activity interaction Z-score” value [2, 19] was 0.861 ± 0.2 and the “promoter activity interaction Z-score” value [2, 20] was -0.421 ± 0.013. The “promoter activity interaction Z-score” value [2, 21] was 0.736 ± 0.28, the “promoter activity interaction Z-score” value [2, 22] was 0.648 ± 0.11 and the “promoter activity interaction Z-score” value [3, 7] was 1.17 ± 0.96. For the same molecule, the “promoter activity interaction Z-score” value [3, 8] was 0.735 ± 0.72, the “promoter activity interaction Z-score” value [3, 9] was 0.192 ± 0.73 and the “promoter activity interaction Z-score” value [3, 10] was 0.202 ± 0.47. The “promoter activity interaction Z-score” value [3, 11] was 0.748 ± 0.53, the “promoter activity interaction Z-score” value [3, 12] was 0.504 ± 0.34 and the “promoter activity interaction Z-score” value [3, 13] was 0.735 ± 0.12. For the same molecule, the “promoter activity interaction Z-score” value [3, 14] was 0.441 ± 0.62, the “promoter activity interaction Z-score” value [3, 15] was 1.51 ± 1.2 and the “promoter activity interaction Z-score” value [3, 16] was 1.32 ± 0.24. The “promoter activity interaction Z-score” value [3, 17] was 1.71 ± 0.49, the “promoter activity interaction Z-score” value [3, 18] was 1.17 ± 0.39 and the “promoter activity interaction Z-score” value [3, 19] was 2.06 ± 0.7. For the same molecule, the “promoter activity interaction Z-score” value [3, 20] was 2.26 ± 0.076, the “promoter activity interaction Z-score” value [3, 21] was 3.31 ± 1.6 and the “promoter activity interaction Z-score” value [3, 22] was 1.97 ± 1.8. The “promoter activity interaction Z-score” value [4, 7] was 0.934 ± 0.15, the “promoter activity interaction Z-score” value [4, 8] was 0.341 ± 0.082 and the “promoter activity interaction Z-score” value [4, 9] was 0.297 ± 1.1. The “promoter activity interaction Z-score” value [4, 10] was -0.129 ± 0.16, the “promoter activity interaction Z-score” value [4, 11] was 0.764 ± 0.4 and the “promoter activity interaction Z-score” value [4, 12] was 0.234 ± 0.17. For the same molecule, the “promoter activity interaction Z-score” value [4, 13] was 0.557 ± 0.64, the “promoter activity interaction Z-score” value [4, 14] was 0.243 ± 0.13 and the “promoter activity interaction Z-score” value [4, 15] was 1.5 ± 0.42. The “promoter activity interaction Z-score” value [4, 16] was 1.47 ± 0.23, the “promoter activity interaction Z-score” value [4, 17] was 0.701 ± 0.021 and the “promoter activity interaction Z-score” value [4, 18] was 0.407 ± 1.1. The “promoter activity interaction Z-score” value [4, 19] was 3.24 ± 0.095, the “promoter activity interaction Z-score” value [4, 20] was 0.76 ± 0.27 and the “promoter activity interaction Z-score” value [4, 21] was 3.24 ± 0.084. For the same molecule, the “promoter activity interaction Z-score” value [4, 22] was 3.15 ± 1.5, the “promoter activity interaction Z-score” value [5, 7] was -0.125 ± 0.029 and the “promoter activity interaction Z-score” value [5, 8] was -0.2505 ± 0.00087. The “promoter activity interaction Z-score” value [5, 9] was -0.453 ± 0.05, the “promoter activity interaction Z-score” value [5, 10] was -0.491 ± 0.32 and the “promoter activity interaction Z-score” value [5, 11] was -0.197 ± 0.018. The “promoter activity interaction Z-score” value [5, 12] was -0.00904 ± 0.067, the “promoter activity interaction Z-score” value [5, 13] was -0.169 ± 0.057 and the “promoter activity interaction Z-score” value [5, 14] was -0.482 ± 0.4. The “promoter activity interaction Z-score” value [5, 15] was -0.385 ± 0.017, the “promoter activity interaction Z-score” value [5, 16] was -0.102 ± 0.16 and the “promoter activity interaction Z-score” value [5, 17] was -0.194 ± 0.12. For the same molecule, the “promoter activity interaction Z-score” value [5, 18] was -0.0885 ± 0.49, the “promoter activity interaction Z-score” value [5, 19] was -0.318 ± 0.11 and the “promoter activity interaction Z-score” value [5, 20] was -0.113 ± 0.15. For the same molecule, the “promoter activity interaction Z-score” value [5, 21] was -0.388 ± 0.03, the “promoter activity interaction Z-score” value [5, 22] was -0.495 ± 0.81 and the “promoter activity interaction Z-score” value [6, 7] was 1.21 ± 0.56. The “promoter activity interaction Z-score” value [6, 8] was -0.16 ± 0.5, the “promoter activity interaction Z-score” value [6, 9] was -0.33 ± 1 and the “promoter activity interaction Z-score” value [6, 10] was -0.705 ± 0.53. For the same molecule, the “promoter activity interaction Z-score” value [6, 11] was -0.676 ± 0.91, the “promoter activity interaction Z-score” value [6, 12] was 1.17 ± 0.5 and the “promoter activity interaction Z-score” value [6, 13] was 0.87 ± 0.48. For the same molecule, the “promoter activity interaction Z-score” value [6, 14] was -0.0792 ± 0.033, the “promoter activity interaction Z-score” value [6, 15] was -0.0116 ± 0.8 and the “promoter activity interaction Z-score” value [6, 16] was 0.0751 ± 0.68. The “promoter activity interaction Z-score” value [6, 17] was 0.998 ± 0.39, the “promoter activity interaction Z-score” value [6, 18] was 0.466 ± 1 and the “promoter activity interaction Z-score” value [6, 19] was 1.95 ± 0.023. The “promoter activity interaction Z-score” value [6, 20] was 0.663 ± 1.2, the “promoter activity interaction Z-score” value [6, 21] was 0.663 ± 0.22 and the “promoter activity interaction Z-score” value [6, 22] was 1.64 ± 0.21.

For `O=C(O)COCCN1CCN(C(c2ccccc2)c2ccc(Cl)cc2)CC1` (stereo unspecified) [Cetirizine dihydrochloride], the “promoter activity interaction Z-score” value [1, 23] was 0.153 ± 0.22, the “promoter activity interaction Z-score” value [1, 24] was -0.276 ± 0.91 and the “promoter activity interaction Z-score” value [1, 25] was 0.0774 ± 0.078. The “promoter activity interaction Z-score” value [1, 26] was 0.344 ± 0.22, the “promoter activity interaction Z-score” value [1, 27] was 0.202 ± 0.41 and the “promoter activity interaction Z-score” value [1, 28] was -0.0899 ± 0.93. The “promoter activity interaction Z-score” value [1, 29] was -0.297 ± 0.33, the “promoter activity interaction Z-score” value [1, 30] was 0.424 ± 0.48 and the “promoter activity interaction Z-score” value [1, 31] was -0.397 ± 0.14. The “promoter activity interaction Z-score” value [1, 32] was -0.531 ± 0.29, the “promoter activity interaction Z-score” value [1, 33] was -0.491 ± 0.057 and the “promoter activity interaction Z-score” value [1, 34] was -0.239 ± 0.68. For the same molecule, the “promoter activity interaction Z-score” value [1, 35] was -0.0515 ± 0.05, the “promoter activity interaction Z-score” value [1, 36] was -0.913 ± 0.67 and the “promoter activity interaction Z-score” value ([1]; 230.9 µg/ml, genetic background: Δrob) was -0.435 ± 0.21. The “promoter activity interaction Z-score” value ([1]; 230.9 µg/ml, genetic background: ΔsoxS) was -0.388 ± 0.13, the “promoter activity interaction Z-score” value [2, 23] was 0.013 ± 0.03 and the “promoter activity interaction Z-score” value [2, 24] was -0.101 ± 0.1. For the same molecule, the “promoter activity interaction Z-score” value [2, 25] was 0.0307 ± 0.16, the “promoter activity interaction Z-score” value [2, 26] was -0.145 ± 0.42 and the “promoter activity interaction Z-score” value [2, 27] was 0.36 ± 0.081. For the same molecule, the “promoter activity interaction Z-score” value [2, 28] was 0.049 ± 0.28, the “promoter activity interaction Z-score” value [2, 29] was -0.0293 ± 0.15 and the “promoter activity interaction Z-score” value [2, 30] was 0.0699 ± 0.025. For the same molecule, the “promoter activity interaction Z-score” value [2, 31] was -0.327 ± 0.23, the “promoter activity interaction Z-score” value [2, 32] was 0.145 ± 0.13 and the “promoter activity interaction Z-score” value [2, 33] was 0.0776 ± 0.1. The “promoter activity interaction Z-score” value [2, 34] was 0.0293 ± 0.34, the “promoter activity interaction Z-score” value [2, 35] was -0.141 ± 0.27 and the “promoter activity interaction Z-score” value [2, 36] was -0.0442 ± 0.057.
